Rows were chosen to be rich in hits. Some 21% of all compounds tested hit in one or more screens of this group.
Pf growth 96h: Primary qHTS for delayed death inhibitors of the malarial parasite plastid, 96 hour incubation; P. falciparum luciferase reporter growth, 96 h; Potency, µM (top dose mostly 28.7 µM), for inactives: at the highest dose activity change, negative = inhibition, actives largely listed as inhibitors; 320,000 compounds, 6.9% hits; AID 504834, 2011; also: potency is read from the fitted curve at half-maximal effect; % is scaled to controls: 0 for no effect and ±100 for the full control effect
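Parasite growth measured via integrated firefly luciferase reporter in P. falciparum. Infected erythrocytes at 2% hematocrit, 0.05% parasitemia final were treated 96 hours at 37 C under 5% CO2, and luminescence was read.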
AMA1-RON2 inh: qHTS for Inhibitors of AMA1-RON; Towards Development of Antimalarial Drug Lead: Primary Screen. 360,000 compounds, 0.2% hits. Plasmodium falciparum AMA1 (3D7) - RON2 peptide interaction. AlphaScreen AMA1-biotinylated RON2 peptide binding. Potency, µM (doses to about 58.2 µM), without a hit: top-dose activity change, negative = inhibition, hits mostly inhibitors;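 also: potency is read from the fitted curve at half-maximal effect; 0% = vehicle wells and -100% = peptide control; nearly all actives have a fitted effect of over 45% in size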
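AMA1 (3D7) with his tag at 25 nM final met compounds first, then biotinylated RON2 peptide at 25 nM; detection used donor plus acceptor beads, 10 µg/mL apiece, read by AlphaScreen after 30 min at room temperature.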
Pf growth 48h: Primary qHTS for delayed death inhibitors of the malarial parasite plastid, 48 hour incubation. P. falciparum luciferase growth in erythrocytes, 48 h. Potency, µM (top dose mostly 28.7 µM), for the others: top-dose activity change, negative = inhibition, usual class: inhibitors. 310,000 compounds, 5.9% hits; also: potency is read from the fitted curve at half-maximal effect; % is scaled to controls: 0 for no effect and ±100 for the full control effect
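In quantitative HTS format, infected erythrocytes bearing luciferase-reporter parasites were treated for a single generation at 37 C. Luminescence after adding detection reagent served as the growth measure.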
Shiga toxin inh: A qHTS for Small Molecule Inhibitors of Shiga Toxin; Vero cells, Shiga toxin protein synthesis inhibition reporter; inhibition, % at 38.7 µM; 290,000 compounds, 9.2% hits; AID 2315, 2010; in the data active = inhibition mostly above about 28%, no sharp cut-off; inactive = mostly below about 43%; also: 0% is about no effect
HCV inhibitor: qHTS Assay for Inhibitors of Hepatitis C Virus (HCV). Huh7.5.1 HCVcc-Cre infection, luciferase reporter, 44 h. Potency, µM (highest dose often 41.8 µM), inactives show at the top dose activity change, negative = inhibition, actives largely listed as inhibitors. 340,000 compounds, 3.4% hits; also: potency is read from the fitted curve at half-maximal effect; % is scaled to controls: 0 for no effect and ±100 for the full control effect
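Cells (1,000/well) were plated 4 h before compound, then infected with HCVcc-Cre virus (~0.5 moi). After 44 h further culture, infection was read as luciferase luminescence following a 15 min substrate incubation at room temperature.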
CHX counter: Cycloheximide Counterscreen for Small Molecule Inhibitors of Shiga Toxin. cell reporter, cycloheximide protein synthesis inhibition counterscreen. AID 2314, 2010. max response, %. 300,000 compounds, 12% hits; in the data active = max response mostly above about 13%, no sharp cut-off; inactive = mostly below about 14%; also: read at 38.3 µM for the half of the compounds with a filed dose; 0% is about no effect
Active calls of the source: *; ? = inconclusive; · = no result given; + = active, no number; [ ] = another dose, or the depositor's remark. Unless noted, calls follow the shape of the dose curve; as a rule, active = well fitted curve in the direction sought with a large enough effect; inconclusive = small, poorly fitted or top-dose-only effect, or another doubt; inactive = no such curve, though single readings can be large; an effect the other way counts as inactive or inconclusive.

SMILES | Pf growth 96h | AMA1-RON2 inh | Pf growth 48h | Shiga toxin inh | HCV inhibitor | CHX counter
O=C(c1cc(COc2ccc(F)cc2Cl)on1)N1CCN(C2CCCC2)CC1 | ? | 16.3% | 19.0% | 18.7 | -5.3% | -3.3
Cc1cc(=O)[nH]c2ccc(S(=O)(=O)NCc3ccccc3)cc12 | 18.8% | -5.7% | -4.2% | -6.2 | -0.8% | -1.9
CNC(=S)N/N=C1\C(=O)c2cccc3cccc1c23 | ? | -11.3% | 0.0% | 22.5 | 2.5% | 22.8*
COc1ccc(OC)c(C(=O)CSc2nnc(C3CC3)n2C2CC2)c1 | · | 2.4% | · | · | · | ·
CCCC(/C=C/c1ccc(OC(C)=O)cc1)=C1/c2ccccc2C(=O)N1c1ccccc1 | ? | 81.5% | ? | · | ? | ·
O=[N+]([O-])c1cccc(/C([O-])=C(/C(=S)Nc2ccccc2)[n+]2ccccc2)c1 | ? | 8.7% | -8.8% | + | 7.5% | 80.4*
COc1ccc(S(=O)(=O)Nc2ccc(C)cc2)cc1N(C)S(=O)(=O)c1ccc(Cl)cc1 | -12.2% | -4.6% | 2.94µM* | 1.0 | 8.91µM* | 6.5
Cc1ccc(C(=O)Nc2nc(=O)n(C(=O)CC(C)C)s2)cc1 | -4.5% | -1.2% | 14.7% | 2.9 | -5.7% | 9.5
CC(C)CCNC(=O)c1ccc2c(c1)ncn2C1CCCC1 | ? | -4.4% | 55.8% | 124.5* | -7.2% | 34.3*
O=C(NC1CCN(Cc2ccccc2)CC1)c1ccccc1OCc1ccccc1 | 9.28µM* | -1.6% | ? | -3.6 | 25.1µM* | -6.5
CCOC(=O)Cc1cc(=O)c2cc(C)ccc2[nH]1 | ? | 5.9% | ? | -7.6 | 18.2% | -4.0
Nn1c(SCc2ccccc2F)nnc1-c1cccnc1 | 123.9% | 1.9% | 111.9% | 74.8* | 7.8% | 40.2*
CCNC(=S)/C(=C(/[O-])c1ccc([N+](=O)[O-])cc1)[n+]1ccccc1 | 2.0% | -4.2% | 11.3% | -13.6 | 3.6% | 2.0
COc1cc(C(C(=O)Nc2c(C)cccc2C)N(C)C(=O)c2ccc(-n3cnnn3)cc2)ccc1O (stereo unspecified) | -9.1% | -3.2% | ? | 8.5 | -15.7% | -2.5
COc1ccc(NC(=O)C2Cc3c(-c4cccc(C(N)=O)c4)ccnc3O2)cn1 (stereo unspecified) | · | -7.1% | · | · | · | ·
Cc1cccc(NC(=O)c2ccc(C(=O)c3ccccc3)o2)c1 | ? | ? | -19.6% | 72.7* | 12.7% | 36.8*
Cc1ccc(-c2c[n+](CC(=O)Nc3nc(-c4ccc(F)cc4)cs3)c3n2CCC3)cc1 | 3.7µM* | -2.3% | ? | -12.6 | ? | 6.4
Nc1cccc2cccc([N+](=O)[O-])c12 | · | ? | · | · | 19.1% | ·
CCN=C1NN=C(c2cc(C)n(CCc3ccccc3)c2C)CS1 | ? | 32.0% | ? | 62.2* | -28.7% | 32.1*
CCC(=O)Nc1c2c(nc3c1CCC3)CCCC2 | 2.08µM* | 4.1% | 6.5% | -9.9 | 8.4% | -1.7
C=CCNc1nc(N2CCOCC2)nc(N2CCOCC2)n1 | 13.1µM* | -2.8% | -13.7% | 13.1 | -23.8% | 5.6
N#CCc1ccc(NC(=O)CSc2nnc(C3CC3)n2C2CC2)cc1 | ? | -8.0% | -7.5% | · | 6.8% | ·
Cc1c(NC(=O)c2cccc(NC(=O)C(C)Oc3ccccc3)c2)c(=O)n(-c2ccccc2)n1C (stereo unspecified) | · | 2.7% | · | · | · | ·
O=C(c1cc2ccccc2oc1=O)N1CCN(c2ccc(N3CCOCC3)nn2)CC1 | -24.2% | 7.5% | -2.9% | 19.4 | 5.9% | -2.7
Cc1ccnc(NC(=O)Cn2c(=O)oc3ccccc32)c1 | 63.9% | -5.8% | 50.8% | 60.3* | 11.2% | 19.8*
SMILES | Pf growth 96h | AMA1-RON2 inh | Pf growth 48h | Shiga toxin inh | HCV inhibitor | CHX counter
Oc1ccc(N=Nc2ccccc2C(F)(F)F)c2cccnc12 | 0.928µM* | 76.1% | 1.47µM* | -3.9 | 3.16µM* | -5.8
O=C(c1cc2sccc2n1Cc1ccc(F)cc1)N1CCCc2ccccc21 | ? | 0.0% | 9.28µM* | 47.4 | ? | 1.1
CCc1cc2cc(C(=O)Nc3ccc(C)cc3)sc2s1 | 2.33µM* | -5.9% | ? | 22.3 | -13.6% | 10.8
COc1ccc(C(=O)NCCN2CCN(C(=O)c3ccc(OC)c(OC)c3)CC2)cc1OC | -1.0% | -1.9% | -9.6% | -5.8 | -1.3% | -2.3
CC1(C)C(=O)C=C(N2CCCCC2)c2ccccc21 | · | 12.3% | · | · | · | ·
CN1CCCCCC1C(=O)N1CCC(N2CCC(C(=O)N3CCOCC3)CC2)CC1 (stereo unspecified) | ? | -8.9% | -5.8% | 19.7 | 12.1% | 4.1
CN(c1ccccc1)S(=O)(=O)c1cccc(C(=O)Nc2ccc3c(c2)CCC3)c1 | ? | -15.2% | ? | 81.9* | ? | 20.5*
COc1ccc2nc(-c3ccccc3)cc(OC)c2c1 | 108.9% | 3.2% | 39.8% | 65.1* | ? | 58.2*
Cc1ccc(C(=O)N/N=C/c2cccc(OC(=O)/C=C/c3ccco3)c2)cn1 | ? | 7.3% | 31.4% | 85.6* | 4.3% | 33.4*
CCOC(=O)CN(C(=O)CSc1nnc(-c2cccc(OC)c2)o1)c1ccc(F)cc1 | ? | 3.5% | ? | 31.7 | -26.2% | 14.7*
CCCCC/C(=N\NC(=O)CCC(=O)NCc1ccccc1)c1ccccc1 | ? | 25.4% | -16.4% | -5.1 | 2.7% | -3.0
C=CCn1c(COc2ccccc2)nnc1SCC(=O)Nc1ccc2c(c1)OCCO2 | -6.3% | -6.3% | 0.0% | 2.8 | 6.9% | -3.0
O=C(CCc1ccccc1)Nc1ccc2ccccc2n1 | ? | -6.5% | 114.1% | 103.8* | ? | 46.7*
CCCc1c(Cc2cccc(F)c2)ncn1Cc1cccc(-c2ccccc2)c1 | · | 15.5% | · | · | · | ·
COc1ccc(-c2cn(Cc3ccc(C(=O)NCc4ccc(C)cc4)cc3)c(C(C)N)n2)cc1 (stereo unspecified) | ? | 76.5% | 11.7µM* | · | ? | ·
COc1ccc2[nH]c3c(c2c1)CNCC3 | · | -13.7% | · | · | · | ·
COc1ccc(CN2CC(=O)N(c3cc(Cl)ccc3C)C2=S)cc1OC | 0.4% | -13.2% | 7.38µM* | -12.3 | ? | -3.1
CCC(c1nnnn1-c1c(C)cccc1C)N1CCCN(Cc2ccc(F)cc2)CC1 (stereo unspecified) | · | -6.4% | · | · | · | ·
O=C(Nc1ccccc1)c1cc(C2CCCCN2C(=O)OCCF)on1 (stereo unspecified) | · | 10.1% | · | · | · | ·
COc1cc(OC)c2c(c1C(CCN1CCOCC1)c1ccc(N(C)C)cc1)OC(=O)CC2c1ccc(N(C)C)cc1 (stereo unspecified) | ? | 14.1µM* | 10.4µM* | -7.9 | ? | 2.3
Cc1ccc(NCC(=O)c2ccc(C)cc2)cc1 | -14.4% | -3.0% | 45.9% | 48.0* | 7.4% | 39.0*

Screens (PubChem)
